Laboratory results as given in PubChem BioAssay (EPA / NIEHS).
Calls of active or inactive are those of the source. How the source made its calls: active means hit-call score of the fitted dose curve at least 0.9, where 1 is the maximum; inactive means score below 0.9.

Columns and labels:
[1] = target: Transcription factor E2F1 (Homo sapiens) (UniProt Q01094); experiment: ATG_E2F_CIS: Attagene CIS-FACTORIAL HepG2 Assay for human E2F Transcription Factor 1 (AID 2282935); settings: HepG2 Attagene cis-reporter, E2F reporter RNA transcripts; actives raise or lower the signal
In short: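 Total RNA from 24 h-treated, reporter-transfected HepG2 cells undergoes DNase I treatment, oligo(dT) reverse transcription, PCR and 6-FAM primer extension before capillary electrophoresis.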

[2] = ATG_E_Box_CIS: Attagene CIS-FACTORIAL HepG2 Assay for human Enhancer Box (E-box) (AID 2282936); settings: HepG2 E-box cis-reporter transcription, actives raise or lower the signal
In short: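 DMSO served as negative control and baseline for bidirectional fitting. Human hepatoma HepG2 cells, transiently transfected with cis-reporter constructs, were dosed 24 h; reporter mRNA read by RT-PCR and capillary electrophoresis.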

[3] = ATG_M_61_CIS: Attagene CIS-FACTORIAL HepG2 Assay for M61 Transcription Factor (Internal Marker) (AID 2282937); settings: HepG2 Attagene CIS-FACTORIAL M61 internal marker reporter; actives raise or lower the signal
In short: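 Readout is reporter mRNA by RT-PCR, fluorescent primer extension and capillary electrophoresis, with gain or loss fitted relative to DMSO. Transfected HepG2 cells carrying endogenous-TF-driven cis reporters were exposed to chemicals for 24 hours.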

[4] = ATG_EGR_CIS: Attagene CIS-FACTORIAL HepG2 Assay for human Early Growth Response 1 (EGR1) (AID 2282938); settings: HepG2 Attagene CIS-FACTORIAL EGR reporter mRNA; actives raise or lower the signal
In short: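 After 24 h compound exposure, RNA from reporter-transfected HepG2 cells was reverse-transcribed, PCR-amplified, fluorescently labelled and resolved by capillary electrophoresis. EGR1 reporter transcript changes, up or down, were fitted against DMSO, reflecting endogenous transcription-factor activity.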

[5] = ATG_M_19_CIS: Attagene CIS-FACTORIAL HepG2 Assay for M19 Transcription Factor (Internal Marker) (AID 2282939); settings: HepG2 Attagene CIS-FACTORIAL M19 internal marker reporter; actives raise or lower the signal
In short: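 Chemical-treated HepG2 (24 h) with MRTU constructs; reporter transcripts detected by fluorescent RT-PCR fragment analysis on capillary electrophoresis. Internal background marker, DMSO as baseline.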

[6] = ATG_ERE_CIS: Attagene CIS-FACTORIAL HepG2 Assay for Estrogen Response Element (ERE) (AID 2282940); settings: HepG2 ERE cis-reporter, Attagene RNA transcript; actives raise or lower the signal
In short: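 Human liver cells (HepG2) bearing transiently transfected, promoter-regulated reporter units were exposed 24 h. Reporter mRNA induction was detected by capillary electrophoresis of labelled RT-PCR products and fitted bidirectionally to DMSO.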

[7] = ATG_Ets_CIS: Attagene CIS-FACTORIAL HepG2 Assay for human Erythroblast Transformation Specific (ETS) (AID 2282941); settings: HepG2 ETS cis-reporter transcription, actives raise or lower the signal
In short: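 Steps: transfect HepG2 with multiple reporter units; treat compound 24 h; isolate RNA, DNase-treat, reverse-transcribe; PCR-amplify, label with 6-FAM, digest with HpaI; separate by capillary electrophoresis. Activity fitted both directions versus DMSO.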

[8] = target: Hepatocyte nuclear factor 3-beta (Homo sapiens) (UniProt Q9Y261); experiment: ATG_FoxA2_CIS: Attagene CIS-FACTORIAL HepG2 Assay for human Forkhead box A2 (FOXA2) (AID 2282942); settings: HepG2 cis-reporter transcription factor activity, 24 h; actives raise or lower the signal
In short: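 Endogenous transcription factor activity is captured via cis-element-driven reporter transcripts in transfected HepG2. Total RNA taken at 24 h post-dosing; labelled RT-PCR products resolved by capillary electrophoresis. Gain or loss fitted versus DMSO.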

[9] = ATG_FoxO_CIS: Attagene CIS-FACTORIAL HepG2 Assay for human Forkhead box O (FoxO) (AID 2282943); settings: HepG2 Attagene cis-reporter, FoxO element, mRNA; actives raise or lower the signal
In short: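 Endogenous transcription factor activity read from multiplexed cis-promoter reporter transcripts in transiently transfected HepG2, 24 h after dosing. Reporter RNA measured via RT-PCR plus capillary electrophoresis of FAM-labeled products; gain or loss relative to DMSO.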

[10] = ATG_GATA_CIS: Attagene CIS-FACTORIAL HepG2 Assay for human GATA Binding Protein (AID 2282944); settings: HepG2 GATA cis-element reporter, Attagene multiplex mRNA; actives raise or lower the signal
In short: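 Transfected cis-reporter HepG2 cells were treated with chemicals for 24 hours. Total RNA was then converted to cDNA, amplified with reporter-specific primers and analysed by fluorescent capillary electrophoresis, using DMSO-treated wells as baseline.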

[11] = ATG_GLI_CIS: Attagene CIS-FACTORIAL HepG2 Assay for human Zinc Finger Protein GLI1 (AID 2282945); settings: HepG2, Attagene cis-factorial reporter mRNA, GLI element; actives raise or lower the signal
In short: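 Bidirectional curve fits relative to DMSO, using reporter mRNA levels from RT-PCR plus capillary electrophoresis. Cells were HepG2 transiently carrying cis-regulated reporter constructs, harvested 24 h after dosing.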

[12] = target: Bile acid receptor (Homo sapiens) (UniProt Q96RI1); experiment: ATG_IR1_CIS: Attagene CIS-FACTORIAL HepG2 Assay for human Nuclear Receptor Subfamily 1 Group H Member 4 (NR1H4), IR1 submotif (AID 2282946); settings: IR1 reporter transcription, actives raise or lower the signal
In short: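 Cells (human HepG2) carry transiently transfected cis-promoter reporter transcription units. Compounds are incubated 24 h, total RNA is reverse-transcribed and amplified, and labelled fragments are resolved by capillary electrophoresis. Curves use DMSO as baseline.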

[13] = ATG_GRE_CIS: Attagene CIS-FACTORIAL HepG2 Assay for human Glucocorticoid Response Elements (GRE) (AID 2282947); settings: HepG2 GRE cis-reporter, Attagene multiplex mRNA; actives raise or lower the signal
In short: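 Assay uses human hepatoma HepG2 cells transfected with cis-promoter reporter units, exposed 24 h. mRNA from reporters detected by RT-PCR plus capillary electrophoresis; DMSO serves as negative control and baseline.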

[14] = ATG_M_32_CIS: Attagene CIS-FACTORIAL HepG2 Assay for M32 Transcription Factor (Internal Marker) (AID 2282949); settings: HepG2 Attagene cis-factorial M32 reporter, mRNA; actives raise or lower the signal;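 further: background control marker of the multiplexed CIS panel rather than a real target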
In short: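 Following 24 h chemical exposure of HepG2 cells transiently expressing cis-promoter reporter constructs, reporter transcript levels were determined by RT-PCR with fluorescent labelling and capillary electrophoresis, then fitted bidirectionally against DMSO.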

[15] = ATG_M_06_CIS: Attagene CIS-FACTORIAL HepG2 Assay for M06 Transcription Factor (Internal Marker) (AID 2282950); settings: HepG2 Attagene CIS-FACTORIAL M06 internal marker reporter; actives raise or lower the signal
In short: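 Cells (HepG2, transiently carrying cis-driven reporter units) receive chemical for 24 h before RNA isolation. Reporter cDNA is PCR-amplified, FAM-labelled by primer extension, HpaI-digested and sized on a capillary analyser.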

[16] = target: Hypoxia-inducible factor 1-alpha (Homo sapiens) (UniProt Q16665); experiment: ATG_HIF1a_CIS: Attagene CIS-FACTORIAL HepG2 Assay for human Hypoxia Inducible Factor 1 (HIF1A) (AID 2282951); settings: HepG2 Attagene cis-factorial HIF1a reporter transcription; actives raise or lower the signal
In short: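 Activity is fitted in both directions relative to DMSO. Reporter transcripts are read by RT-PCR, fluorescent primer extension and capillary electrophoresis after 24 h chemical treatment. The cells are HepG2 carrying transiently transfected cis-element-driven reporter units responding to endogenous factors.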

[17] = target: Hepatocyte nuclear factor 6 (Homo sapiens) (UniProt Q9UBC0); experiment: ATG_HNF6_CIS: Attagene CIS-FACTORIAL HepG2 Assay for human Hepatocyte Nuclear Factor 6 (HNF6) (AID 2282952); settings: HepG2 Attagene cis-factorial HNF6 reporter transcription; actives raise or lower the signal
In short: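 Reporter mRNA induction or loss in HepG2 after 24 h exposure; transient cis-MRTU transfection; fragments quantified by capillary electrophoresis; bidirectional analysis, DMSO as negative control.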

[18] = target: Heat shock factor protein 1 (Homo sapiens) (UniProt Q00613); experiment: ATG_HSE_CIS: Attagene CIS-FACTORIAL HepG2 Assay for human Heat Shock Transcription Factor 1 (HSE) (AID 2282953); settings: HepG2 HSE cis-reporter, Attagene RNA transcription; actives raise or lower the signal
In short: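 Liver-derived HepG2 cells carry transiently introduced multiple reporter units governed by cis promoters. Reporter RNA measured 24 h post-dose through reverse transcription, PCR amplification, fluorescent labelling and capillary electrophoresis, normalised to DMSO.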

[19] = ATG_MRE_CIS: Attagene CIS-FACTORIAL HepG2 Assay for human Metal Responsive Element (MRE) (AID 2282954); settings: HepG2 MRE cis-reporter transcription, Attagene multiplex; actives raise or lower the signal
In short: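 After a 24 h chemical exposure, transiently transfected HepG2 cells yield RNA whose reporter sequences are amplified, FAM-labelled and sized by capillary electrophoresis. Curves are fitted bidirectionally relative to DMSO.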

[20] = ATG_ISRE_CIS: Attagene CIS-FACTORIAL HepG2 Assay for human Interferon Regulatory Factor 1 (IRF1) binding to an Interferon-Stimulated Response Element (ISRE) (AID 2282948); settings: HepG2 ISRE cis-reporter (Attagene), mRNA transcription readout; actives raise or lower the signal
In short: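 Transfected HepG2 (multiple reporter transcription units, cis elements) dosed 24 h. RNA → oligo(dT) RT → PCR → 6-FAM primer extension → HpaI → CE. DMSO = negative control/baseline.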

Chain of Hypoxia-inducible factor 1-alpha (Homo sapiens) (Q16665 whole entry, looked up): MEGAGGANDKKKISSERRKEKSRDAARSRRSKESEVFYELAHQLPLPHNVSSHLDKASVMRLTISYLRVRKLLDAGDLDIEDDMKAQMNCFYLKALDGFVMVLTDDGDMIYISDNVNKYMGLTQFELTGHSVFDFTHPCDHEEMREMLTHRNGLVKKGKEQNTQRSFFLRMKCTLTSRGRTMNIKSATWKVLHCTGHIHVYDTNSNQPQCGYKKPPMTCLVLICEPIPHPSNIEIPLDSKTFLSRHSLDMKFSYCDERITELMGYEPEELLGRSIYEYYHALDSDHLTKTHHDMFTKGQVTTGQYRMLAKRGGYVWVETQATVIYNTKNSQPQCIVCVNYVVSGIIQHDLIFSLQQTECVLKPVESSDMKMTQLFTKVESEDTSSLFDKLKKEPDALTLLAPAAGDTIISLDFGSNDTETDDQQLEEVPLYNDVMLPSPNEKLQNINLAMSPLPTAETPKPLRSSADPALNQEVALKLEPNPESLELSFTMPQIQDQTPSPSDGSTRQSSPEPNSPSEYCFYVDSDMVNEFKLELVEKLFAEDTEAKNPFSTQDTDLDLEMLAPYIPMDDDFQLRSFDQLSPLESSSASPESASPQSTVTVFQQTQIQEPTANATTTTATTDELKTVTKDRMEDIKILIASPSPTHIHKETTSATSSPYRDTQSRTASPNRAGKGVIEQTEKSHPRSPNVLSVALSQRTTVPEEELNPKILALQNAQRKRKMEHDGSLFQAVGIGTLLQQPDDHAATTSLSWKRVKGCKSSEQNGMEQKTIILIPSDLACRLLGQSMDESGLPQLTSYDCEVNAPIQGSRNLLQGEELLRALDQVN
Chain of Bile acid receptor (Homo sapiens) (Q96RI1 whole entry, looked up, the tested form may be a part): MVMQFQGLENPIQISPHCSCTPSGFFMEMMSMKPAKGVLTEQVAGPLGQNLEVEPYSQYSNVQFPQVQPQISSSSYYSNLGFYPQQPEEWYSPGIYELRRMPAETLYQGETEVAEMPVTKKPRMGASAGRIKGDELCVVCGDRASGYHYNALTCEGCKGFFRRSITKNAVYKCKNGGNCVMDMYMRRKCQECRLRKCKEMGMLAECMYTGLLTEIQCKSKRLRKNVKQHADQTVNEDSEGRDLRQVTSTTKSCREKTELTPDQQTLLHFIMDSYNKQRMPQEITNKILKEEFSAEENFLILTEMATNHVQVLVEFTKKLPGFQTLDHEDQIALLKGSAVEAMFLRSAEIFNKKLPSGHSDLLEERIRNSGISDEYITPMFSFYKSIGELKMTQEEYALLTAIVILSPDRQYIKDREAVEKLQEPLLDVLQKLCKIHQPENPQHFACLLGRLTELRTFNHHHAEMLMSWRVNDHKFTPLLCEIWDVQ
Chain of Transcription factor E2F1 (Homo sapiens) (Q01094 whole entry, looked up): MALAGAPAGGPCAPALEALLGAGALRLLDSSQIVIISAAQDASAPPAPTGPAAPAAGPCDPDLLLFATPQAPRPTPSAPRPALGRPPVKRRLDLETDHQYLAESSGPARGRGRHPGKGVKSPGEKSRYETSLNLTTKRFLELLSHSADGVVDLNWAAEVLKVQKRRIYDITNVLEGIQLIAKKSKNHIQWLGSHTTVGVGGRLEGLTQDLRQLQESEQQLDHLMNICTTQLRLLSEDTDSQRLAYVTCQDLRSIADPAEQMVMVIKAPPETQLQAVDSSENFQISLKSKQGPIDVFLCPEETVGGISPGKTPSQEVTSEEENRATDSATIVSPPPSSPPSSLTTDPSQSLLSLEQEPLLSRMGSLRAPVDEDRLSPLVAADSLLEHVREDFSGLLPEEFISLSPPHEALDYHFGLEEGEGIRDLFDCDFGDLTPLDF
Chain of Hepatocyte nuclear factor 6 (Homo sapiens) (Q9UBC0 whole entry, looked up, the tested form may be a part): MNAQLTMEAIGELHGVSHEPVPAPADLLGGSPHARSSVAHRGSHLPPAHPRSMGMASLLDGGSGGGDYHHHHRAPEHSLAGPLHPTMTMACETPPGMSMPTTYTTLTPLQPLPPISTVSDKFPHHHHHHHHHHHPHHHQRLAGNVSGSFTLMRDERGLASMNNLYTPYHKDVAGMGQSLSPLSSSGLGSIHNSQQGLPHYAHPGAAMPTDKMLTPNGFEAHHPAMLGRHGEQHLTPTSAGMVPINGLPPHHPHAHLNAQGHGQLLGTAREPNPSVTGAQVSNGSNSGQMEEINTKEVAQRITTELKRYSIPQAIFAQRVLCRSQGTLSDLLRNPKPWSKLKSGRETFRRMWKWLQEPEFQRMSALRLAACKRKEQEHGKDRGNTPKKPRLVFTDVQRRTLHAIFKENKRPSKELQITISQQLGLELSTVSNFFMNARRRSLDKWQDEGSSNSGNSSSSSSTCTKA
Chain of Heat shock factor protein 1 (Homo sapiens) (Q00613 whole entry, looked up): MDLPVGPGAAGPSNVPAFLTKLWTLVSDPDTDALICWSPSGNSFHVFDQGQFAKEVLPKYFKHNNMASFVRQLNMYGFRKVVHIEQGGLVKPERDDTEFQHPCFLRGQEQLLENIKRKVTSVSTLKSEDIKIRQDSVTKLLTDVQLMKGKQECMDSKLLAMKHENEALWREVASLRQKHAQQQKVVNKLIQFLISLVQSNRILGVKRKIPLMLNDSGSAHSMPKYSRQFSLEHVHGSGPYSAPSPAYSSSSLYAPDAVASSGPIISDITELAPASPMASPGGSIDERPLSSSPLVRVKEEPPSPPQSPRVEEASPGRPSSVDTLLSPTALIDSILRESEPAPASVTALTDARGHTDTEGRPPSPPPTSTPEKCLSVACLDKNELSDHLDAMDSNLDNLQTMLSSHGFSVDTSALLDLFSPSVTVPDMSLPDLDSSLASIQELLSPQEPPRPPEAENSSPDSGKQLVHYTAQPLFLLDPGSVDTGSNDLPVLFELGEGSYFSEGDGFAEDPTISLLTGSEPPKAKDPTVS
Chain of Hepatocyte nuclear factor 3-beta (Homo sapiens) (Q9Y261 whole entry, looked up): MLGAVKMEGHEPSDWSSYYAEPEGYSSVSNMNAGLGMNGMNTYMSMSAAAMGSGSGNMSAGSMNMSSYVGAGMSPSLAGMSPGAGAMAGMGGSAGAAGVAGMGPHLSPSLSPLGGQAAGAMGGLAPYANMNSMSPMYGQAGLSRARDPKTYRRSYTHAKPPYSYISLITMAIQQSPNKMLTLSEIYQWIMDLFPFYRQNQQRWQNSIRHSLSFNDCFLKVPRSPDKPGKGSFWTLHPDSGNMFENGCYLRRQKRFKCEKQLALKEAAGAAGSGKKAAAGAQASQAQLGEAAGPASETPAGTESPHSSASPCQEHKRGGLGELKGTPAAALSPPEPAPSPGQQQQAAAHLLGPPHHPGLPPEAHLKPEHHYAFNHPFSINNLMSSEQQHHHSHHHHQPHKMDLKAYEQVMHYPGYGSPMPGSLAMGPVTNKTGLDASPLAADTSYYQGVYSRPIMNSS

Compound: O=C(Nc1ccccc1)Nc1cnns1
- outcome [1]: inactive
- outcome [2]: inactive
- outcome [3]: inactive
- AC50 [4]: 90.3 µM (active)
- outcome [5]: inactive
- outcome [6]: inactive
- outcome [7]: inactive
- outcome [8]: inactive
- outcome [9]: inactive
- outcome [10]: inactive
- AC50 [11]: 50 µM (active)
- AC50 [12]: 50 µM (active)
- outcome [13]: inactive
- outcome [14]: inactive
- outcome [15]: inactive
- outcome [16]: inactive
- outcome [17]: inactive
- AC50 [18]: 93.4 µM (active)
- AC50 [19]: 50 µM (active)

Compound: CC(C)(C)C(O)/C(=C\c1ccc(Cl)cc1Cl)n1cncn1 (stereo not given)
- outcome [1]: inactive
- outcome [2]: inactive
- outcome [3]: inactive
- outcome [4]: inactive
- outcome [5]: inactive
- outcome [6]: inactive
- outcome [7]: inactive
- outcome [8]: inactive
- outcome [9]: inactive
- outcome [10]: inactive
- outcome [11]: inactive
- outcome [12]: inactive
- outcome [13]: inactive
- outcome [14]: inactive
- outcome [15]: inactive
- outcome [16]: inactive
- outcome [17]: inactive
- AC50 [19]: 5 µM (active)

Compound: CC(C)N(C(=O)COc1nnc(C(F)(F)F)s1)c1ccc(F)cc1
- outcome [1]: inactive
- outcome [2]: inactive
- outcome [3]: inactive
- outcome [4]: inactive
- outcome [5]: inactive
- outcome [6]: inactive
- AC50 [7]: 15.6 µM (active)
- outcome [8]: inactive
- outcome [9]: inactive
- outcome [10]: inactive
- outcome [11]: inactive
- outcome [12]: inactive
- outcome [13]: inactive
- outcome [14]: inactive
- outcome [15]: inactive
- outcome [16]: inactive
- outcome [17]: inactive
- outcome [18]: inactive
- outcome [19]: inactive

Compound: COc1cc(OC)nc(NC(=O)NS(=O)(=O)c2cc(NC=O)ccc2C(=O)N(C)C)n1
- outcome [1]: inactive
- outcome [2]: inactive
- outcome [3]: inactive
- outcome [4]: inactive
- outcome [5]: inactive
- outcome [6]: inactive
- outcome [7]: inactive
- outcome [8]: inactive
- outcome [9]: inactive
- outcome [10]: inactive
- outcome [11]: inactive
- outcome [12]: inactive
- outcome [13]: inactive
- outcome [14]: inactive
- outcome [16]: inactive
- outcome [17]: inactive
- outcome [19]: inactive

Compound: CCc1ccc(C(=O)NN(C(=O)c2cc(C)cc(C)c2)C(C)(C)C)cc1
- outcome [1]: inactive
- outcome [2]: inactive
- outcome [3]: inactive
- AC50 [4]: 16.5 µM (active)
- outcome [5]: inactive
- outcome [6]: inactive
- outcome [7]: inactive
- outcome [8]: inactive
- outcome [9]: inactive
- outcome [10]: inactive
- outcome [11]: inactive
- outcome [12]: inactive
- outcome [13]: inactive
- outcome [20]: inactive
- outcome [14]: inactive
- outcome [15]: inactive
- outcome [16]: inactive
- outcome [17]: inactive
- AC50 [19]: 18.2 µM (active)

Compound: CN1CSC(=S)N(C)C1
- outcome [1]: inactive
- outcome [2]: inactive
- outcome [3]: inactive
- outcome [4]: inactive
- outcome [5]: inactive
- outcome [6]: inactive
- outcome [7]: inactive
- outcome [8]: inactive
- outcome [9]: inactive
- outcome [10]: inactive
- outcome [11]: inactive
- outcome [12]: inactive
- outcome [13]: inactive
- outcome [14]: inactive
- outcome [16]: inactive
- outcome [17]: inactive
- outcome [18]: inactive
- AC50 [19]: 50 µM (active)
